Source: PubChem BioAssay
Where “and” joins values, the source holds several entries; their conditions need not be identical. Equal entries are not always repeated. Records with an inconclusive call do not appear. Calls of active or inactive are those of the source.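 Rule for the calls, unless noted: active = normalized viability below 100% at a tested concentration; inactive = the rest.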

Experiments:
[1] = viability loss in pontine glioma line – cell-based, SU-DIPG-XVII, MIPE5.0, CellTiter-Glo, qHTS, dose response (AID 1347060; cut-off not given, nearly all actives have AC50 up to about 26 µM;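 for AC50: cells exposed to compound for 48 hours before viability readout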); settings: CellTiter-Glo ATP luminescence
[2] = viability loss in pontine glioma line – cell-based, SU-DIPG-XIII, MIPE4.0, CellTiter-Glo, qHTS, dose response (AID 1347061; cut-off not given, nearly all actives have AC50 up to about 37 µM;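 note: cells exposed to compound for 48 hours before readout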); settings: CellTiter-Glo ATP luminescence
[3] = viability loss in pontine glioma line – cell-based, JHH-DIPG-1, MIPE4.0, CellTiter-Glo, qHTS, dose response (AID 1347062; cut-off not given, nearly all actives have AC50 up to about 27 µM;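 for AC50: cells exposed to compound for two days before readout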); settings: JHH-DIPG-1 viability, CellTiter-Glo ATP luminescence
[4] = viability loss in pontine glioma line – cell-based, SU-DIPG-IV, MIPE4.0, CellTiter-Glo, qHTS, dose response (AID 1347063; cut-off not given, nearly all actives have AC50 up to about 30 µM;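 note: compound exposure lasted 48 hours before the viability readout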); settings: CellTiter-Glo ATP luminescence
[5] = viability loss in pontine glioma line – cell-based, SU-DIPG-XXV, MIPE5.0, CellTiter-Glo, qHTS, dose response (AID 1347065; cut-off not given, nearly all actives have AC50 up to about 26 µM;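 note: cells exposed to compound for 48 hours before ATP readout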); settings: CellTiter-Glo ATP luminescence
[6] = growth inhibition of DIPG cells – cell-based, MIPE4.0 library, CellTiter-Glo luminescence, qHTS (AID 1347066; cut-off not given, nearly all actives have AC50 up to about 30 µM;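 note: cells exposed to compound for 48 hours before readout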); settings: SU-DIPG-VI viability, CellTiter-Glo ATP luminescence
[7] = growth inhibition of DIPG cells – cell-based, MIPE5.0 library, qHTS (AID 1347068; cut-off not given, nearly all actives have IC50 up to about 30 µM;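 for IC50: cells exposed to compound for 48 hours before viability readout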); settings: SU-DIPG-XXV viability
[8] = viability loss with induced miR-34 in A549 – imaging, A549 dox-inducible miR-34, nuclei and caspase counts, primary screen (AID 1347080;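 active = compounds whose cell count with miR-34 switched on is under 0.7 times the count with it off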); settings: A549 miR-34 inducible, Hoechst nuclei count, 48 h
[9] = MELAS cybrid and Rieske KO viability enhancers – cell-based, MELAS cybrids, Rieske KO mouse fibroblasts, CellTiter-Glo, primary screen (AID 1508586;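 active = mean z-score across replicates of 1.96 or higher in either the MELAS or the Rieske mutant cell line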;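 note: z relative to plate mean and SD of compound and empty wells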); settings: low glucose
[10] = drug combination growth inhibition, ovarian cancer – cell-based, oncology-focused library, rucaparib conditional, profiling panel (AID 1508598); settings: patient-derived ovarian cancer cells, CellTiter-Glo viability, 144 h, stronger effect = lower value
[11] = viability loss in pontine glioma line – cell-based, SU-DIPG-XIII, MIPE5.0, CellTiter-Glo, qHTS, dose response (AID 1347064; cut-off not given, nearly all actives have AC50 up to about 23 µM;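 for AC50: cells exposed to compound for 48 hours before the viability read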); settings: CellTiter-Glo ATP luminescence
[12] = JHH-DIPG-1 glioma cell viability, MIPE5.0 library, CellTiter-Glo luminescence, qHTS (AID 1347067; cut-off not given, nearly all actives have AC50 up to about 26 µM;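 note: cells exposed to compound for 48 hours before readout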); settings: JHH-DIPG-1 glioma viability, CellTiter-Glo ATP luminescence
[13] = compounds altering HSF1 focus formation in cells – imaging, Selleck Cancer Library (AID 1347162; in the data active = plate-normalised HSF1 focus index below about 0.46); settings: human cells, HSF1 nuclear foci imaging, at 10 µM; SSMD: measured here: HSF1 foci SSMD mean; cell count: measured here: cell number; plate-normalised HSF1 focus index: stronger effect = lower value
[14] = stronger effect = lower value, cell number ratio, induced over uninduced
[15] = measured here: relative caspase fold change +Dox/-Dox
[16] = measured here: total cells with miR-34 induction, stronger effect = lower value
[17] = measured here: total cells without miR-34 induction

C=C(c1ccc(C(=O)O)cc1)c1cc2c(cc1C)C(C)(C)CCC2(C)C
1.39 and 1.44: fold change [8, 15]
6410 and 6330: cell count [8, 16]
inactive: outcome [2] | outcome [3] | outcome [4] | outcome [6] | outcome [7] | fold change [8, 14] 0.951 and 0.85 | z-score ([9]; MELAS cybrid survival, CellTiter-Glo 48 h, stronger effect = higher value) 0.149 and 0.79 | viability ([10]; at 0.000305 µM, OCI-C5x cells, with rucaparib 10 µM, 100% = cells with rucaparib alone) 115% | viability ([10]; at 0.000305 µM, OCI-C5x cells, without rucaparib) 109% | viability ([10]; at 0.000305 µM, OCI-P5x cells, without rucaparib) 106% | viability ([10]; at 0.00122 µM, OCI-C5x cells, with rucaparib 10 µM, 100% = cells with rucaparib alone) 116% | viability ([10]; at 0.00122 µM, OCI-C5x cells, without rucaparib) 109% | viability ([10]; at 0.00122 µM, OCI-P5x cells, without rucaparib) 111% | viability ([10]; at 0.00488 µM, OCI-C5x cells, with rucaparib 10 µM, 100% = cells with rucaparib alone) 112% | viability ([10]; at 0.00488 µM, OCI-C5x cells, without rucaparib) 120% | viability ([10]; at 0.00488 µM, OCI-P5x cells, with rucaparib 20 µM, 100% = cells with rucaparib alone) 108% | viability ([10]; at 0.00488 µM, OCI-P5x cells, without rucaparib) 120% | viability ([10]; at 0.0195 µM, OCI-C5x cells, with rucaparib 10 µM, 100% = cells with rucaparib alone) 108% | viability ([10]; at 0.0195 µM, OCI-C5x cells, without rucaparib) 119% | viability ([10]; at 0.0195 µM, OCI-P5x cells, with rucaparib 20 µM, 100% = cells with rucaparib alone) 113% | viability ([10]; at 0.0195 µM, OCI-P5x cells, without rucaparib) 124% | viability ([10]; at 0.0781 µM, OCI-C5x cells, with rucaparib 10 µM, 100% = cells with rucaparib alone) 106% | viability ([10]; at 0.0781 µM, OCI-C5x cells, without rucaparib) 106% | viability ([10]; at 0.0781 µM, OCI-P5x cells, with rucaparib 20 µM, 100% = cells with rucaparib alone) 112% | viability ([10]; at 0.0781 µM, OCI-P5x cells, without rucaparib) 125% | viability ([10]; at 0.313 µM, OCI-C5x cells, with rucaparib 10 µM, 100% = cells with rucaparib alone) 103% | viability ([10]; at 0.313 µM, OCI-C5x cells, without rucaparib) 122% | viability ([10]; at 0.313 µM, OCI-P5x cells, with rucaparib 20 µM, 100% = cells with rucaparib alone) 115% | viability ([10]; at 0.313 µM, OCI-P5x cells, without rucaparib) 130% | viability ([10]; at 1.25 µM, OCI-C5x cells, without rucaparib) 122% | viability ([10]; at 1.25 µM, OCI-P5x cells, with rucaparib 20 µM, 100% = cells with rucaparib alone) 117% | viability ([10]; at 1.25 µM, OCI-P5x cells, without rucaparib) 126% | viability ([10]; at 5 µM, OCI-C5x cells, with rucaparib 10 µM, 100% = cells with rucaparib alone) 101% | viability ([10]; at 5 µM, OCI-C5x cells, without rucaparib) 128% | viability ([10]; at 5 µM, OCI-P5x cells, with rucaparib 20 µM, 100% = cells with rucaparib alone) 116% | viability ([10]; at 5 µM, OCI-P5x cells, without rucaparib) 125%
6740 and 7440: cell count [8, 17]
active: AC50 [1] 23.5 µM | AC50 [5] 0.118 µM | viability ([10]; at 0.000305 µM, OCI-P5x cells, with rucaparib 20 µM, 100% = cells with rucaparib alone) 90.9% | viability ([10]; at 0.00122 µM, OCI-P5x cells, with rucaparib 20 µM, 100% = cells with rucaparib alone) 96% | viability ([10]; at 1.25 µM, OCI-C5x cells, with rucaparib 10 µM, 100% = cells with rucaparib alone) 98%
0.712 and -0.251: z-score ([9]; Rieske KO mouse fibroblast survival, CellTiter-Glo 72 h)

C[C@H](CCC(=O)O)[C@H]1CCC2C3C[C@H](O)[C@@H]4C[C@H](O)CC[C@]4(C)C3CC[C@@]21C (stereo partly drawn)
inactive: outcome [1] | outcome [2] | outcome [3] | outcome [11] | outcome [5] | outcome [6] | outcome [12] | outcome [7]

CC[C@H](CO)Nc1nc(NCc2ccccc2)c2ncn(C(C)C)c2n1
7490: cell count [13]
active: AC50 [1] 20.9 µM | AC50 [2] 16.6 µM | AC50 [3] 26.4 µM | AC50 [4] 20.9 µM
983: cell count [8, 16]
inactive: fold change [8, 14] 0.923 | plate-normalised HSF1 focus index [13] 1.11
1.07: fold change [8, 15]
1060: cell count [8, 17]
1.82: SSMD [13]

CC(C)(C)OC(=O)CN(Cc1ccc(Cl)cc1)Cc1ccc([N+](=O)[O-])s1
active: AC50 [1] 18.6 µM | AC50 [11] 16.6 µM | AC50 [5] 11.8 µM
inactive: outcome [2] | outcome [3] | outcome [6] | outcome [7]

CC(C)(O)CCc1ccc(OCc2cc(-c3cccc(OC(F)F)c3)c3ncccc3c2)cc1
active: AC50 [1] 23.5 µM | AC50 [12] 23.5 µM
inactive: outcome [2] | outcome [3] | outcome [4] | outcome [6]

C/C=C1\NC(=O)[C@H]2CSSCC/C=C\[C@H](CC(=O)N[C@H](C(C)C)C(=O)N2)OC(=O)[C@H](C(C)C)NC1=O
active: AC50 [1] 0.0833 µM | AC50 [2] 0.0148 µM | AC50 [3] 0.0118 µM | AC50 [4] 0.00935 µM | AC50 [5] 0.059 µM | IC50 [7] 3.72 µM
